Measurements published in paper PMC7862700, “An all-to-all approach to the identification of sequence-specific readers for epigenetic DNA modifications on cytosine”.

How the values were obtained:
Assay in all cases: DAPPL (digital affinity profiling via proximity ligation, sequencing); 10 mM Tris-HCl pH 7.5, 50 mM NaCl, 1 mM DTT, 4% glycerol, room temperature, 30 min; GST-TFs on glutathione beads, 16-mer random dsDNA library, 0.1% formaldehyde crosslink after washing; high values mean tight binding
Conditions in all cases: protein: recombinant; tags: N-terminal GST; dsDNA, one strand shown
FLI1 = target: T1, FLI1 (Homo sapiens, UniProt Q01543 1-452)
T1 sequence: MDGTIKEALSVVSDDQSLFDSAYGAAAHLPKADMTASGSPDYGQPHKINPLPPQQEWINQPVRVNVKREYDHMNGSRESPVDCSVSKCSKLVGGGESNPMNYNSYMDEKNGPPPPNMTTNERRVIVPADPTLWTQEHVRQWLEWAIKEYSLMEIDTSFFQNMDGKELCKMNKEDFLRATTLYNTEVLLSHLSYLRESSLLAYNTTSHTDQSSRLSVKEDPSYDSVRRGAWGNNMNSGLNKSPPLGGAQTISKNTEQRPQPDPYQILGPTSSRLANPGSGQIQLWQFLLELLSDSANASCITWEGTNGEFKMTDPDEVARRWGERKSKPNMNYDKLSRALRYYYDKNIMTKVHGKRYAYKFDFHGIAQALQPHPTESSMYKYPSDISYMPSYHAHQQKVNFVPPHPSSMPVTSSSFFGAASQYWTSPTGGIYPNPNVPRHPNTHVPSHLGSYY
In short: (§1)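 Human transcription factors were made in yeast as GST fusions, captured on glutathione beads and barcoded with DNA. With a tag-only sample included, the pool was incubated with 200 nmole of a random double-stranded 16-mer DNA library in Tris/NaCl/DTT/glycerol buffer at room temperature for 30 min, then crosslinked with 0.1% formaldehyde after washing, ligated by proximity, amplified and sequenced. For binding signal, each hexamer's read frequency for a factor is divided by its frequency for the tag-only sample.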

ELK1 = target: T2, ELK1 (Homo sapiens, UniProt P19419 1-428)
T2 sequence: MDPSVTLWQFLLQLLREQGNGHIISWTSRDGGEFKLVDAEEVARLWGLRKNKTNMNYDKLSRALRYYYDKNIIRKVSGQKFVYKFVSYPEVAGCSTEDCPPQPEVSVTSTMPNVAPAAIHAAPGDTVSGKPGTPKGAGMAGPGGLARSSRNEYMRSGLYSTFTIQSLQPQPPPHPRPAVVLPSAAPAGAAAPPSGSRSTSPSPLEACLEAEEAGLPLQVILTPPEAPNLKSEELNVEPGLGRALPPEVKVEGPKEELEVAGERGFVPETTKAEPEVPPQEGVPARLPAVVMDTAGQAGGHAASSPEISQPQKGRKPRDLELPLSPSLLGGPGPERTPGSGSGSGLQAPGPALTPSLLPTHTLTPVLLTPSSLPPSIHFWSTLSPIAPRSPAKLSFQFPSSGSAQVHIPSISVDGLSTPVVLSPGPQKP
In short: as §1

GABPA = target: T3, GABPA (Homo sapiens, UniProt Q06546 1-454)
T3 sequence: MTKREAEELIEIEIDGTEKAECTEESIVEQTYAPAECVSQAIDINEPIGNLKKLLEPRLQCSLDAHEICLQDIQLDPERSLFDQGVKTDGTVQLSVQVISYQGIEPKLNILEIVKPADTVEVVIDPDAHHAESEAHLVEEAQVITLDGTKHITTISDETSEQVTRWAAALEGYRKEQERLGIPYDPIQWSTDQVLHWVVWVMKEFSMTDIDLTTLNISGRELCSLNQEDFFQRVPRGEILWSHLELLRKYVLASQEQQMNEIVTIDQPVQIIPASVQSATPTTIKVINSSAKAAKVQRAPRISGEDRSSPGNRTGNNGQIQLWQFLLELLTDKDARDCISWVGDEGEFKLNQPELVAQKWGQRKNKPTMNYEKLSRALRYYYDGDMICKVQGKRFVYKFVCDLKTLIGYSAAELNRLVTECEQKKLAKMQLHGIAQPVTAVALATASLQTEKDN
In short: as §1

ELF1 = ELF1 (Homo sapiens, UniProt P32519 1-619)
Chain of ELF1 (P32519 whole entry): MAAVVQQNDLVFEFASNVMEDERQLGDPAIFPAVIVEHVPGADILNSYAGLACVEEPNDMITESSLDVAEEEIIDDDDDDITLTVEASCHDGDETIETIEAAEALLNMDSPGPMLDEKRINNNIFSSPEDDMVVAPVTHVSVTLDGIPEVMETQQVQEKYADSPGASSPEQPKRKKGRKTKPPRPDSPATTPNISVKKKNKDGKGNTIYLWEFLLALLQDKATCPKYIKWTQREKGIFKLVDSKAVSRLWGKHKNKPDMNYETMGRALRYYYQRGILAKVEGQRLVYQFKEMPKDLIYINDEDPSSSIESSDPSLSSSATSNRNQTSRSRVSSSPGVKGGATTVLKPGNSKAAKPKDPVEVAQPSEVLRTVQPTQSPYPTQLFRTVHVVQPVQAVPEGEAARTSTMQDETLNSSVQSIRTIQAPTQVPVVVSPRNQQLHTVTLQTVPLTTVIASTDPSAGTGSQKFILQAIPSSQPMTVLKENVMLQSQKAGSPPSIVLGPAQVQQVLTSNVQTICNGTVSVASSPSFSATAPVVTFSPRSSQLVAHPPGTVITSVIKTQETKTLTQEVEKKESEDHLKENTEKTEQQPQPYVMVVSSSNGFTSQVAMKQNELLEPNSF
In short: as §1

EHF = target: T4, EHF (Homo sapiens, UniProt Q9NZC4 1-300)
T4 sequence: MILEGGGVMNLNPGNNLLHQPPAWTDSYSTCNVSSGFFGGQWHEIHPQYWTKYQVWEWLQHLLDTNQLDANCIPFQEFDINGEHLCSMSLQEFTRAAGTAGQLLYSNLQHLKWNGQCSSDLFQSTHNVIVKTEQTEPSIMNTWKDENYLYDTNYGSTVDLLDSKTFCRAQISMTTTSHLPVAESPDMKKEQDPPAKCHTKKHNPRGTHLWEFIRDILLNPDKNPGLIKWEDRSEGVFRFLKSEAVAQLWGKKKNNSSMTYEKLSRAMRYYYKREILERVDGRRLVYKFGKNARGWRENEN
In short: as §1

SPIB = SPIB (Homo sapiens, UniProt Q01892 1-262)
Chain of SPIB (Q01892 whole entry): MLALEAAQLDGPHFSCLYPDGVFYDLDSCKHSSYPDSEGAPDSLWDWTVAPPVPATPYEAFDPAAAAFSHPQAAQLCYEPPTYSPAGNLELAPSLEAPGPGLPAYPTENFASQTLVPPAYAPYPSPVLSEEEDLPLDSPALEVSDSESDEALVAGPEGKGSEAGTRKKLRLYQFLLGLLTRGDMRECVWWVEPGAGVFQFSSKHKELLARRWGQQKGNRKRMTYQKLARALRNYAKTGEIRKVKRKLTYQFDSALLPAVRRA
In short: as §1

ELK3 = target: T5, ELK3 (Homo sapiens, UniProt P41970 1-407)
T5 sequence: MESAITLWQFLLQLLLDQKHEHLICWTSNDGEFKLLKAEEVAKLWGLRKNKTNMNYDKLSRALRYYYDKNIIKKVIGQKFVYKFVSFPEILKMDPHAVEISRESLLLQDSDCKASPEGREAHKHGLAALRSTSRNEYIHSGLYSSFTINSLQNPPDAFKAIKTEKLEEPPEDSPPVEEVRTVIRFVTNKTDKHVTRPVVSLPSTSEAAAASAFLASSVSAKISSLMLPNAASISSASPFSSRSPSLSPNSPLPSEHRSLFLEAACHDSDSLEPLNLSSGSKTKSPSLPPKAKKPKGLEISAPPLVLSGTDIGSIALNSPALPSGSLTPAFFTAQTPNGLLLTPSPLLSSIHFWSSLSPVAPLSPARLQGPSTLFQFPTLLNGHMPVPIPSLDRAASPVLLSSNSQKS
In short: as §1

SPIC = target: T6, SPIC (Homo sapiens, UniProt Q8N5J4 1-248)
T6 sequence: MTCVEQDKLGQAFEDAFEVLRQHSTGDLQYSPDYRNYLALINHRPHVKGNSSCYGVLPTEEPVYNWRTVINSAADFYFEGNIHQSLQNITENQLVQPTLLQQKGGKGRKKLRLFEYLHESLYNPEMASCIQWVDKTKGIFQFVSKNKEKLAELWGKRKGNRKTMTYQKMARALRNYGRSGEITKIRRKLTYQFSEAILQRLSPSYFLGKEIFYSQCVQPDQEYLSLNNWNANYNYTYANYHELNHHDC
In short: as §1

ELF4 = ELF4 (Homo sapiens, UniProt Q99607 1-663)
Chain of ELF4 (Q99607 whole entry): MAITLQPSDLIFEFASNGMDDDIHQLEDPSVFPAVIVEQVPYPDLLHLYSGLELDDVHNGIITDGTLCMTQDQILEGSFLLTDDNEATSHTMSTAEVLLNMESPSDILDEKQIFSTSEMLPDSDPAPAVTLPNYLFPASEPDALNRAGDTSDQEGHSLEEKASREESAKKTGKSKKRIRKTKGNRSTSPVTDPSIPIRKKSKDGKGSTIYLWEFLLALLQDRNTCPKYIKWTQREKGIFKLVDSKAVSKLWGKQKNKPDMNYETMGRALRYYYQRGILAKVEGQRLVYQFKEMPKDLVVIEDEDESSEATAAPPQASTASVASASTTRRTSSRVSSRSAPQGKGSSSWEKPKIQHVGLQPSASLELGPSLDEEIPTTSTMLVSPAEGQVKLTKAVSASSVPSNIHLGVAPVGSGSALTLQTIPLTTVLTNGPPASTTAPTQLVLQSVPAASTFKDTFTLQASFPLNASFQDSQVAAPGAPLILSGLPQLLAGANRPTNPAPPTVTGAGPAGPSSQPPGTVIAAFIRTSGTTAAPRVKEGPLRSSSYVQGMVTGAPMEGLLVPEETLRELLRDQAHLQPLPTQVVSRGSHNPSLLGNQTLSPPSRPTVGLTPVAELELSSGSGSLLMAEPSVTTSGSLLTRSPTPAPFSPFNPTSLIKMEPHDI
In short: as §1

ELK4 = target: T7, ELK4 (Homo sapiens, UniProt P28324-2 1-405)
T7 sequence: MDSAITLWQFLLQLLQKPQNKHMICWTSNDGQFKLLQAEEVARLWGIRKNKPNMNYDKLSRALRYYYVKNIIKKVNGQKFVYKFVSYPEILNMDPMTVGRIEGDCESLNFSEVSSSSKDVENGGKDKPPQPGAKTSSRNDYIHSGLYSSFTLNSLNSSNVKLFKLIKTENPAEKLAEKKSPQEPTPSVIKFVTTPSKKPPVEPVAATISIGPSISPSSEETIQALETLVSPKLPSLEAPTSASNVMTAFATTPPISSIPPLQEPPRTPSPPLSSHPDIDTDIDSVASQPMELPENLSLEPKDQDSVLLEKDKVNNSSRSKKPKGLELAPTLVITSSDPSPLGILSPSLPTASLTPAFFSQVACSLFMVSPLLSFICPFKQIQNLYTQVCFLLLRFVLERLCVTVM
In short: as §1

ETV2 = target: T8, ETV2 (Homo sapiens, UniProt O00321 1-342)
T8 sequence: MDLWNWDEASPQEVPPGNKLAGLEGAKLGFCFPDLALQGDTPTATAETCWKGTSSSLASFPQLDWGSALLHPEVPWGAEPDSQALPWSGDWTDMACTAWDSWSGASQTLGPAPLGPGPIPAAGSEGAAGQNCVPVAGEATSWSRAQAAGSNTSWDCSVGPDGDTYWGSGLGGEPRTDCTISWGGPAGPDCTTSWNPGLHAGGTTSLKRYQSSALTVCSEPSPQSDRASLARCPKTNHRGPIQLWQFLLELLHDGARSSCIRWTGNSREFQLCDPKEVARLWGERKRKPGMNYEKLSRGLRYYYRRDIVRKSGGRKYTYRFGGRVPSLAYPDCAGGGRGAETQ
In short: as §1

ETV1 = ETV1 (Homo sapiens, UniProt P50549 1-477)
Chain of ETV1 (P50549 whole entry): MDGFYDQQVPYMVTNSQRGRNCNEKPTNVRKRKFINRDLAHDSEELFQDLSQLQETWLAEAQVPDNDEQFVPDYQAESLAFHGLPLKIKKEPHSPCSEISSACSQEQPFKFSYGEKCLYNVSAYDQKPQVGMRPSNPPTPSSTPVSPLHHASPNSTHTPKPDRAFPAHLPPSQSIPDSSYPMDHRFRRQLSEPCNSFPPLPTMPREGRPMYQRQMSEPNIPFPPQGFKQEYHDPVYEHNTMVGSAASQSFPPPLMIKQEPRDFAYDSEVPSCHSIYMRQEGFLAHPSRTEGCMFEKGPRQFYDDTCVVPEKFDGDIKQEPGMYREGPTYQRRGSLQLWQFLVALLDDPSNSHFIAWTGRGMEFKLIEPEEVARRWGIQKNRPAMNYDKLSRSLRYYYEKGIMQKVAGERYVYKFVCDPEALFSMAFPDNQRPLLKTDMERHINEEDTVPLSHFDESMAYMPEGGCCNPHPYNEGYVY
In short: as §1

ERF = target: T9, ERF (Homo sapiens, UniProt P50548 1-548)
T9 sequence: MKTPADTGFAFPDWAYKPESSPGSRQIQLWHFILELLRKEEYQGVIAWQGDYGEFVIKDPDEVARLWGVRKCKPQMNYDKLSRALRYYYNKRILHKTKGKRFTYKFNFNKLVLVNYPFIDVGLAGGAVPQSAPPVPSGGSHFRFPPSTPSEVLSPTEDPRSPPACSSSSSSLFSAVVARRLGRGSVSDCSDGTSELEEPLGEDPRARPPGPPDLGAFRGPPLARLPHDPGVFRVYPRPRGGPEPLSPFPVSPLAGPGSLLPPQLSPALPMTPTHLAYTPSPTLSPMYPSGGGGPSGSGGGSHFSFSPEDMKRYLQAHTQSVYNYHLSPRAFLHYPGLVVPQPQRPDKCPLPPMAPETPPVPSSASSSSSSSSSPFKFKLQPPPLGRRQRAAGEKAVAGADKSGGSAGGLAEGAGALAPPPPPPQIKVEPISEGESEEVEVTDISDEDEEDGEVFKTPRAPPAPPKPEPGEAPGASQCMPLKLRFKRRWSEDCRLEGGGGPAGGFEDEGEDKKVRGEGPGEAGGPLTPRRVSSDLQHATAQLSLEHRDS
In short: as §1

ETV7 = target: T10, ETV7 (Homo sapiens, UniProt Q9Y603 1-341)
T10 sequence: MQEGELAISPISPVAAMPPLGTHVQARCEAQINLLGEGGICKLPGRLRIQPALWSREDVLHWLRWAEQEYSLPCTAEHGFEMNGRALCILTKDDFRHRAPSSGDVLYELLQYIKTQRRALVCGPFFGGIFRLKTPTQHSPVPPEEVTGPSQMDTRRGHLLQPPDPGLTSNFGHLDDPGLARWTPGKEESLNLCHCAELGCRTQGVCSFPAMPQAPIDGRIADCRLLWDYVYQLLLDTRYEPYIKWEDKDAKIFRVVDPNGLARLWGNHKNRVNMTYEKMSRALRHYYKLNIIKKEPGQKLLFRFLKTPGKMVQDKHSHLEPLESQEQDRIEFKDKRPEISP
In short: as §1

ETV3 = target: T11, ETV3 (Homo sapiens, UniProt P41162-2 1-143)
T11 sequence: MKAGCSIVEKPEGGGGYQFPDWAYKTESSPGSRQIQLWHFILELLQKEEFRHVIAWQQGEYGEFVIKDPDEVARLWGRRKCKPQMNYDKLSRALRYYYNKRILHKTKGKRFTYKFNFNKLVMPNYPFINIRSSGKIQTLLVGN
In short: as §1

ETV6 = ETV6 (Homo sapiens, UniProt P41212 1-452)
Chain of ETV6 (P41212 whole entry): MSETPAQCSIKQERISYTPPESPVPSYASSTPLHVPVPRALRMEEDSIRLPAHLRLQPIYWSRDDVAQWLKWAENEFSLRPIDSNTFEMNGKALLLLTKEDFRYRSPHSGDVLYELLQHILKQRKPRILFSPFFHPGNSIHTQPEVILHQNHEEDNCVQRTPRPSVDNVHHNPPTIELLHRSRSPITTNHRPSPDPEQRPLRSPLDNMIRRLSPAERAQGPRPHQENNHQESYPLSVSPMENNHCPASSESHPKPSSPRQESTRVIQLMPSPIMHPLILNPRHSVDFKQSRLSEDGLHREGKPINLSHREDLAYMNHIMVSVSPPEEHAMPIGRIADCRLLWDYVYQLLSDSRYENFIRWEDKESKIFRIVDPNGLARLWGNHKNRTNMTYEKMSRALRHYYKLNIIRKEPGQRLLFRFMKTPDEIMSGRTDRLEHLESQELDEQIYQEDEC
In short: as §1

Question: With ACCACG as the sequence, how does the binding signal (FLI1) read?
Answer: Its binding signal is 1.14 fold enrichment (6-mer frequency, TF over GST control).

Question: What about the binding signal (ELK1) of the same sequence?
Answer: The binding signal was 1.16 fold enrichment (6-mer frequency, TF over GST control).

Question: What about the binding signal (GABPA) of the same sequence?
Answer: The binding signal was 1.09 fold enrichment (6-mer frequency, TF over GST control).

Question: And the binding signal (ELF1)?
Answer: Its binding signal is 1.18 fold enrichment (6-mer frequency, TF over GST control).

Question: What about the binding signal (EHF) of the same sequence?
Answer: Its binding signal is 1.04 fold enrichment (6-mer frequency, TF over GST control).

Question: What about the binding signal (SPIB) of the same sequence?
Answer: Its binding signal is 1.04 fold enrichment (6-mer frequency, TF over GST control).

Question: And the binding signal (ELK3)?
Answer: Its binding signal is 1.08 fold enrichment (6-mer frequency, TF over GST control).

Question: What about the binding signal (SPIC) of the same sequence?
Answer: The binding signal was 1.08 fold enrichment (6-mer frequency, TF over GST control).

Question: And the binding signal (ELF4)?
Answer: The binding signal was 1.05 fold enrichment (6-mer frequency, TF over GST control).

Question: And the binding signal (ELK4)?
Answer: Its binding signal is 1.11 fold enrichment (6-mer frequency, TF over GST control).

Question: What about the binding signal (ETV2) of the same sequence?
Answer: Its binding signal is 1.09 fold enrichment (6-mer frequency, TF over GST control).

Question: What about the binding signal (ETV1) of the same sequence?
Answer: The binding signal was 1.05 fold enrichment (6-mer frequency, TF over GST control).

Question: And the binding signal (ERF)?
Answer: Its binding signal is 1.03 fold enrichment (6-mer frequency, TF over GST control).

Question: And the binding signal (ETV7)?
Answer: Its binding signal is 1.04 fold enrichment (6-mer frequency, TF over GST control).

Question: What about the binding signal (ETV3) of the same sequence?
Answer: Its binding signal is 1.04 fold enrichment (6-mer frequency, TF over GST control).

Question: What about the binding signal (ETV6) of the same sequence?
Answer: The binding signal was 1.02 fold enrichment (6-mer frequency, TF over GST control).
